The list is not random: actives were taken first. Their share in the collection is about 2.1%.
IDE inh: inhibitors of human insulin-degrading enzyme in cells. P14735. HEK cells, FAbetaB cleavage, fluorescence polarization. inhibition, % at 5.59 µM. actives 0.41% (n = 320,000). AID 434962;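 active means percent inhibition above the average of all tested compounds plus 3 SD, set per screening campaign, cut at about 16% in these data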;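 further: IDE supplied by intact live HEK cells; FP after avidin binding of uncleaved biotin substrate so inhibition keeps polarization high; 0% = DMSO wells and 100% = 60 µM reference IDE inhibitor Ii1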
HDAC3 inh: inhibitors of human histone deacetylase 3; AID 2718; inhibition, % at 8.3 µM; recombinant HDAC3, fluorogenic peptide/trypsin coupled, fluorescence; O15379; actives 0.15% (n = 320,000); in the data active means inhibition above about 26%, passing the limit was not always enough
Target sequence (O15379 whole entry, looked up): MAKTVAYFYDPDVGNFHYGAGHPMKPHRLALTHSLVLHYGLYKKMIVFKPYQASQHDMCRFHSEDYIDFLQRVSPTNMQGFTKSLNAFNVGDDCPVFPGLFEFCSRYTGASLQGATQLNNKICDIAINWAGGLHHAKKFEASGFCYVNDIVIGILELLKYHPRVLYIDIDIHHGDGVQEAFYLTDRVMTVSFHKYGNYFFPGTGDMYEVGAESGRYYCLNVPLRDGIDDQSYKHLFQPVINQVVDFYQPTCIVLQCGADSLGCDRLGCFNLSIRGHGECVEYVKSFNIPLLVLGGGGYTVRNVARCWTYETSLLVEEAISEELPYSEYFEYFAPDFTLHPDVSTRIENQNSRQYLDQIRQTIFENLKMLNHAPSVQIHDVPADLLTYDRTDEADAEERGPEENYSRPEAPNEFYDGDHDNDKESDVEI
IDE act: activators of human insulin-degrading enzyme in cells; P14735; HEK cells, FAbeta-B cleavage, fluorescence polarization; 0% vehicle, 100% cell-free pure enzyme wells; activation, % at 5.96 µM; actives 0.073% (n = 340,000); AID 493087;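 active means activation above the mean of all tested compounds plus 3 SD, set per screening campaign, cut at about 17% in these data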
Mot1-301 SUMO: inhibitors of SUMOylation pathway: yeast Mot1-301 growth rescue; growth rescue, % at 18.8 µM; actives 1% (n = 320,000); S. cerevisiae Mot1-301 growth rescue, ATP luminescence, 38.5C; percent above DMSO median, 100 means doubled; AID 2716;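 active means every valid replicate shows activation above 250% relative to neutral control wells; inactive means the rest, any valid replicate at or below 250%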;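 further: OY570 slx delta 5 strain wells were the positive control but not used for scaling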
LANA-H2A inh: blocks KSHV LANA binding to histone H2A/H2B | inhibition, % (no concentration beside the values) | Q9QR71 | cell-free LANA-H2A/H2B peptide, fluorescence polarization | actives 0.6% (n = 320,000) | AID 2629; in the data active means inhibition mostly above about 10%, no sharp cut-off; inactive means mostly below about 6.7%
Yeast Mot1 SUMO: SUMO pathway inhibitors in yeast Mot1-301 growth | growth activity, percent, % at 42 µM | S. cerevisiae Mot1-301 galactose growth, ATP luminescence, 24 h; -100 = growth of slx-deleted rescue strain | 2,300 tested, under 10 active | AID 493004 | shares compounds with Mot1-301 SUMO;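 active means Signal drops as the depositor expects, and the fitted half-maximal dose is no more than ten times the top valid tested dose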;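 further: more negative values mean stronger growth rescue toward the control strain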
* marks the source's active call; other numbers are inactive results; nt = not tested or not shown; + = active, no number; [ ] = remark or other dose.

SMILES	IDE inh	HDAC3 inh	IDE act	Mot1-301 SUMO	LANA-H2A inh	Yeast Mot1 SUMO
Cc1nc(NCCN2CCOCC2)c2nnn(Cc3c(F)cccc3Cl)c2n1	2	3	-3	629*	5	0
COc1ccc(CCC(=O)Nc2ccc3c(c2)OCCO3)cc1	-1	3	1	-3	2	nt
O=C(NCc1ccccc1)C1CCCN(S(=O)(=O)c2ccc(F)cc2)C1 (stereo not given)	1	2	4	1	0	nt
Cc1nn(-c2ccccc2)c(N)c1N=Nc1cccc(S(=O)(=O)N2CCOCC2)c1	1	-7	4	387*	3	-1
CCN(CC)c1ccc(Nc2cc3n(c(=O)n2)CCc2cc(OC)c(OC)cc2-3)cc1	-3	3	2	+	1	0
CC(OC(=O)c1cnccn1)C(=O)c1ccccc1 (stereo not given)	-2	-9	3	433*	-3	0
CC(=O)c1cccc(NC(=O)CCN2C(=O)C3CC=CCC3C2=O)c1 (stereo not given)	2	nt	1	nt	nt	nt
O=C1CN(C(=O)COC(=O)CCNS(=O)(=O)c2ccc(Cl)cc2)c2ccccc2N1	-2	2	3	365*	3	0
CC(C)=CC(=O)N1CCCC(N2CCN(c3ccc(F)cc3)CC2)C1 (stereo not given)	1	-2	2	+	1	-1
Cc1c(NC(=O)c2cc(-c3ccccc3O)on2)c(=O)n(-c2ccccc2)n1C	-5	-4	2	441*	-2	0
N#C/C(=N\Nc1cccc(F)c1)C(=N)N1CCCCCC1	-4	1	5	605*	-1	0
CN1C(=S)SC2CS(=O)(=O)CC21C (stereo not given)	-2	-1	-1	517*	-2	0[21 µM]
O=[N+]([O-])c1cc([N+](=O)[O-])c2cc3ccccc3nc2c1	-6	5	-6	468*	2	-1
CCn1ccnc1CNC(=O)C1CCC(=O)N(Cc2ccccc2F)C1 (stereo not given)	6	nt	4	296	-2	nt
CCN1/C(=C/C(C)=O)Sc2ccc(OC)cc21	2	8	7	9	1	nt
CCC1CCCCN1CCCNC(=O)C1CCC(CNS(=O)(=O)c2c(C)cc(C)cc2C)CC1 (stereo not given)	-2	0	6	509*	-2	0
Cn1c(CSc2nc3ccccc3s2)nnc1SCC(=O)NCCN1CCOCC1	3	5	1	913*	-3	0
O=c1c2ccccc2nc(/C=C/c2cccc(Br)c2)n1CCCO	2	3	2	11	3	nt
Cc1ccccc1OCC(=O)NCC(c1cccs1)N1CCOCC1 (stereo not given)	-2	-1	4	-10	2	nt
CN(Cc1ccccc1)S(=O)(=O)c1ccc(N2CCCC2=O)cc1	0	5	4	-12	nt	nt
Cc1cc(NS(=O)(=O)c2ccc(NC(=O)Nc3cccc(C(F)(F)F)c3)cc2)no1	0	12	-1	-18	-2	nt
Cc1cc(NC(=O)CSc2nnc3c(C)cc4c(C)ccc(C)c4n23)no1	3	-1	3	-1	-1	nt
COc1cc2cc(C)c3nnc(SCC(=O)Nc4cc(C)on4)n3c2cc1OC	1	-2	6	421*	-2	1
COc1cc([C@@H]2CC=C(C(=O)O)[C@H](c3ccccc3F)N2S(=O)(=O)c2ccc(C)cc2)cc(OC)c1OC	0	-6	-4	662*	0	-1
Cn1c(SCc2nc(-c3ccccc3)no2)nnc1-c1cccs1	12	3	-12	6	-5	nt
SMILES	IDE inh	HDAC3 inh	IDE act	Mot1-301 SUMO	LANA-H2A inh	Yeast Mot1 SUMO
O=C(c1ccc(COc2ccccc2Cl)o1)N1N=C(C(F)F)CC1(O)C(F)F (stereo not given)	7	2	0	438*	3	0
CCOc1ccc(NC(=O)CNc2ccc(C)cc2Cl)cc1	7	-3	0	811*	-2	-1
O=C(COc1ccc(Cl)cc1)NCCCNC(=O)c1ccccn1	2	-1	1	565*	2	0
COc1cccc(OC)c1OCC(O)CN1CCN(c2ccccc2)CC1 (stereo not given)	-1	12	2	+	4	0
NC(=O)CSc1nc(-c2ccccc2)c(-c2ccccc2)o1	6	2	4	33	0	nt
N#C/C(=N\Nc1ccc(F)cc1)C(=N)N1CCCCC1	2	6	-6	59	-1	nt
CCCCCC(=O)N(Cc1ccccc1)c1c(N)n(CCOC)c(=O)[nH]c1=O	1	2	4	192	0	nt
COc1ccc(C(=O)NCC2OCCc3ccccc32)cc1 (stereo not given)	2	-5	6	-14	4	nt
O=C(COc1ccccc1)Nc1cccc(-c2nnc(-c3ccccc3)o2)c1	0	2	0	+	1	1
Cc1ccc(S(=O)(=O)N2CCOCC2)cc1NC(=O)COC(=O)CCC(=O)c1cccs1	-1	-2	3	522*	0	1
C/C(=N\NC(=O)c1ccc(Cl)cc1)c1cccnc1	3	2	-1	714*	2	1
Cc1cc(C(=O)COc2cccc3cccnc23)c(C)n1C	-7	-1	8	598*	15	0
CNC(=S)NNC(=O)c1sccc1OCc1ccc(Cl)cc1Cl	2	7	0	nt	1	nt
COc1ccc(Br)cc1/C=N/n1nnnc1N	13	-1	0	38	-4	nt
O=C(CN1C(=O)NC2(CCCC2)C1=O)NNC(=O)c1ccc(Cl)cc1	-3	1	4	-9	-1	nt
Cc1ccc(C(=O)Nc2cccc([N+](=O)[O-])c2)cc1S(=O)(=O)Nc1cccc(C(=O)O)c1	10	-4	7	-12	1	nt
CC(NC(=O)c1ccc(Br)o1)C1CC2CCC1C2 (stereo not given)	6	-9	5	7	4	nt
COc1cc(OC)c(OC)cc1CNC(=O)c1ccc(COc2ccccc2)cc1	-3	2	2	27	-1	nt
COc1ccc(CCC(=O)Nc2ccc3c(c2)OCO3)cc1	1	-4	1	563*	-5	-1
O=C(Cc1cccs1)Nc1cccc(-c2nnc(-c3ccco3)o2)c1	-3	-11	0	522*	-2	-1
Cc1ccc(S(=O)(=O)NNC(=O)c2cc3cc4ccccc4nc3s2)cc1	-3	-4	0	553*	1	-1
N/C(=N\NC(=O)c1sccc1OCc1ccc(Cl)cc1Cl)c1ccccn1	-1	1	2	529*	-7	0
CCC1(c2ccccc2)NC(=O)N(CC(=O)N(C)CC(=O)Nc2ccc(F)c(F)c2F)C1=O (stereo not given)	-1	3	3	609*	-5	1
O=C(NCCOc1ccccc1F)C1CCC(=O)N(CCc2cccc(F)c2)C1 (stereo not given)	2	7	2	37	-2	nt
